Targets with a hit are over-represented here; the source holds about 8,800 in all. About 0.5% of all pairs of compound and target were hits. Unmarked numbers belong to inactive results.

What all share (assay): log2 fold change, soluble protein after heating vs DMSO (PISA); higher = thermal stabilisation; K562 lysate, 10 uM; active = over 0.2 and 3.5 SD of the protein, either way, in both replicates (recomputed)
Compound in assay [1]: NCC(=O)Nc1ccc(-n2nc(C(F)(F)F)cc2-c2ccc3c(ccc4ccccc43)c2)cc1
In outline: (§1)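 Pellets of K562 cells were dounce-homogenised in PBS pH 7.4 with 1 mM MgCl2, and the crude extract was held at 1 mg/mL protein for a 30 min treatment with 10 μM compound. Aliquots were heated for 3 min over 48°C-58°C and pooled before NP-40 was added to 0.5% at 4°C. The supernatant from 21,000xg for 90 min was quantified by TMTpro 16plex LC-MS/MS with channel sums equalised. Values are reported from duplicates as log-two fold change in thermal stability relative to solvent controls.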

Compound in a further assay: O=C(CCCCCCC(=O)Nc1ccccc1)NO [vorinostat]
The method, boiled down:
as §1

Compound in another assay: O=C(O)c1ccc2c(c1)nc(Nc1cccc(Cl)c1)c1ccncc12 [silmitasertib]
The method, boiled down:
as §1

Compound in assay [2]: O=C1NC(=O)C(c2cnc3ccccn23)=C1c1cn2c3c(cc(F)cc13)CN(C(=O)N1CCCCC1)CC2
The method, boiled down:
as §1

Compound in a further assay: c1cn2cc(-c3ccc4cn[nH]c4c3)nc(Nc3ccc(N4CCOCC4)cc3)c2n1 [entospletinib]
In outline:
as §1

Sequence of UniProt Q9H3Z4 (Q9H3Z4 whole entry, looked up): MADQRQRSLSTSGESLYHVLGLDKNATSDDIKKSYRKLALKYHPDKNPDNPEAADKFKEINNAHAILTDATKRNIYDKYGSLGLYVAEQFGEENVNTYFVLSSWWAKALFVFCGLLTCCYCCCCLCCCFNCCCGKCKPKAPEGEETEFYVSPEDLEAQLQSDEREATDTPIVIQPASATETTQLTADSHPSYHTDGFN
Sequence of UniProt P51790 (P51790 whole entry, looked up): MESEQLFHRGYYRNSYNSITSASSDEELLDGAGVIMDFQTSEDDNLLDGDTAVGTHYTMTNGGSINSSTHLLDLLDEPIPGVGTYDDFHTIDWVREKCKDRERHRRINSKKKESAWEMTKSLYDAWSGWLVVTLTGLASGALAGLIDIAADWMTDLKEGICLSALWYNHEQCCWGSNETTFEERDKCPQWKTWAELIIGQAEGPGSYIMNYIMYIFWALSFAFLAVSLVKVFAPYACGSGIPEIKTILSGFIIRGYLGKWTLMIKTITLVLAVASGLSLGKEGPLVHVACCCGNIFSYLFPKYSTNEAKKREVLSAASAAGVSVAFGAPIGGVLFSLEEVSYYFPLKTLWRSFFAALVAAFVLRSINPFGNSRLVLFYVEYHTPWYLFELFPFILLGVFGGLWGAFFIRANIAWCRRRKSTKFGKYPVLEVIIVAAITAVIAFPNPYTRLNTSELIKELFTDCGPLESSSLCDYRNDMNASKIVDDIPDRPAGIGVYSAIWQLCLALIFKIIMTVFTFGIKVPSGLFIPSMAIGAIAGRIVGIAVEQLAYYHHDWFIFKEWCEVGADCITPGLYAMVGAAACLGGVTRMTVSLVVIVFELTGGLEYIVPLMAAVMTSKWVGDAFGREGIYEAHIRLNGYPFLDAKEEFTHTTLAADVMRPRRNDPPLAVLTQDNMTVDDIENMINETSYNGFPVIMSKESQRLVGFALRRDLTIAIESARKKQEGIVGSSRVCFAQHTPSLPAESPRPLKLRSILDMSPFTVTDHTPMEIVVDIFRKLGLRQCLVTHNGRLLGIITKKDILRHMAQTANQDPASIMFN
Sequence of UniProt Q99704 (Q99704 whole entry, looked up): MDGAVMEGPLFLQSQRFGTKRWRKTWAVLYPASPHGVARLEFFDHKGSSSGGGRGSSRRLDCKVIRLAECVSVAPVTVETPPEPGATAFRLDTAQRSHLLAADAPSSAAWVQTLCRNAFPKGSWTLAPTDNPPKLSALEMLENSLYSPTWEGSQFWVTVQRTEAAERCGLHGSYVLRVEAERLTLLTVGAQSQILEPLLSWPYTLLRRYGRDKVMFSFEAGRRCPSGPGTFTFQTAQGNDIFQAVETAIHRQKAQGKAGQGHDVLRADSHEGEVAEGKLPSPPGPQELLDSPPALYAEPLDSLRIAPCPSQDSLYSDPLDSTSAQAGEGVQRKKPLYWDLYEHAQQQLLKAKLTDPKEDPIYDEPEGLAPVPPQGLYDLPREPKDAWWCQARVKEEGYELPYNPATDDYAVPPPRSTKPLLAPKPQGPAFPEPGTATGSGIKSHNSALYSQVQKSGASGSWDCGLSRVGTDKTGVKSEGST
Sequence of UniProt Q99766 (Q99766 whole entry, looked up): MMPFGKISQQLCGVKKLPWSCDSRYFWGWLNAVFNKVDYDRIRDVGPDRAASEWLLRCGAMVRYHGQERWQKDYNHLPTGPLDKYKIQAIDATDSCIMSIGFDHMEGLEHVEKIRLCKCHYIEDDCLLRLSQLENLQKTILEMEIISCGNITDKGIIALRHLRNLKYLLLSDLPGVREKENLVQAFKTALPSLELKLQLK
Sequence of UniProt Q9UP83 (Q9UP83 whole entry, looked up): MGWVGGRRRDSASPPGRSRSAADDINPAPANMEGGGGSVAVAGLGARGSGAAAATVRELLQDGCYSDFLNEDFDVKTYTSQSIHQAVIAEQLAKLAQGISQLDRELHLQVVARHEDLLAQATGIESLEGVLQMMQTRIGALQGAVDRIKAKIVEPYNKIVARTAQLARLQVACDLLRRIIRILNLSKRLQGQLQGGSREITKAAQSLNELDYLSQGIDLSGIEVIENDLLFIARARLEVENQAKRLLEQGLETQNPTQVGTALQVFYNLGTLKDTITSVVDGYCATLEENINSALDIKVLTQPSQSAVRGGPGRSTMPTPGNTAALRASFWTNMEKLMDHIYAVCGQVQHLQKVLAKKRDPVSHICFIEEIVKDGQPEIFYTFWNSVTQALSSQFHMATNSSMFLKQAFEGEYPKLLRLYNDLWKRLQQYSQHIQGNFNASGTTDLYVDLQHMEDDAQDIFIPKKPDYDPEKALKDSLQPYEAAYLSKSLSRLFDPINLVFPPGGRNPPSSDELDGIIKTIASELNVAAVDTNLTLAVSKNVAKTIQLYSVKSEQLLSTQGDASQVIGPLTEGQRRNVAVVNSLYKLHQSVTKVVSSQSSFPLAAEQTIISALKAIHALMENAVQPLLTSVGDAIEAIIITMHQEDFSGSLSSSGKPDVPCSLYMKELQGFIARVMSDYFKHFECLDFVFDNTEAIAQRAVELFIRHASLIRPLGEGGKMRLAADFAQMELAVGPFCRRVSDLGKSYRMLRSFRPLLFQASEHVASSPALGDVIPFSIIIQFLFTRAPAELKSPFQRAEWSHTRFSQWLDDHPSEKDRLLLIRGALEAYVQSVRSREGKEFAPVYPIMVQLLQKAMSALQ
Sequence of UniProt Q6P3S1 (Q6P3S1 whole entry, looked up): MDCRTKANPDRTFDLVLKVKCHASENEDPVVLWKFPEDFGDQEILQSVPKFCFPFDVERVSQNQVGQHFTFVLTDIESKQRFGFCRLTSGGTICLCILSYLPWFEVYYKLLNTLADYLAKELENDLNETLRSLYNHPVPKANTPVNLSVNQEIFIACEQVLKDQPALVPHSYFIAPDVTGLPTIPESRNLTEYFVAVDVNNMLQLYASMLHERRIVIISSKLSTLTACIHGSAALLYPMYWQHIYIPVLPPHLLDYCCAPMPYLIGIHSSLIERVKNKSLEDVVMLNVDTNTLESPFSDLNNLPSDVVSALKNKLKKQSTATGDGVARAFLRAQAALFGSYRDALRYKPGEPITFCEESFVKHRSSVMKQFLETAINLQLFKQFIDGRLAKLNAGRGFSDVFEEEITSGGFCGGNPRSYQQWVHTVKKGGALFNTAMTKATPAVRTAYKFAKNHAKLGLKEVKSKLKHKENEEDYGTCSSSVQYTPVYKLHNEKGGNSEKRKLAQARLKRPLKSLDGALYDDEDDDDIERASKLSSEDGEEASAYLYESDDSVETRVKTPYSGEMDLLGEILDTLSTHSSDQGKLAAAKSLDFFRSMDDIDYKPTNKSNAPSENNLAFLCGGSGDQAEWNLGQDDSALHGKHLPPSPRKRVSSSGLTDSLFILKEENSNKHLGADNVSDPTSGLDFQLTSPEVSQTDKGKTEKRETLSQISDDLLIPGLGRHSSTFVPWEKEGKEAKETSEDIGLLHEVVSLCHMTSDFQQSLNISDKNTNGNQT
Sequence of UniProt Q9BQ75 (Q9BQ75 whole entry, looked up): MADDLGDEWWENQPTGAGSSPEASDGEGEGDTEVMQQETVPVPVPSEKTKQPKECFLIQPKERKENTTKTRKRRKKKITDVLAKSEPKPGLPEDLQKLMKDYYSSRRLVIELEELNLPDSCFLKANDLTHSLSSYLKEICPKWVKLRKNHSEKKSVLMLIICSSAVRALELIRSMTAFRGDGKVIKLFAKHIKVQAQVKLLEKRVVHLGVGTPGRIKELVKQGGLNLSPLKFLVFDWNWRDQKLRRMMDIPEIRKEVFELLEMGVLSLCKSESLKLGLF
Sequence of UniProt Q9UBU7 (Q9UBU7 whole entry, looked up): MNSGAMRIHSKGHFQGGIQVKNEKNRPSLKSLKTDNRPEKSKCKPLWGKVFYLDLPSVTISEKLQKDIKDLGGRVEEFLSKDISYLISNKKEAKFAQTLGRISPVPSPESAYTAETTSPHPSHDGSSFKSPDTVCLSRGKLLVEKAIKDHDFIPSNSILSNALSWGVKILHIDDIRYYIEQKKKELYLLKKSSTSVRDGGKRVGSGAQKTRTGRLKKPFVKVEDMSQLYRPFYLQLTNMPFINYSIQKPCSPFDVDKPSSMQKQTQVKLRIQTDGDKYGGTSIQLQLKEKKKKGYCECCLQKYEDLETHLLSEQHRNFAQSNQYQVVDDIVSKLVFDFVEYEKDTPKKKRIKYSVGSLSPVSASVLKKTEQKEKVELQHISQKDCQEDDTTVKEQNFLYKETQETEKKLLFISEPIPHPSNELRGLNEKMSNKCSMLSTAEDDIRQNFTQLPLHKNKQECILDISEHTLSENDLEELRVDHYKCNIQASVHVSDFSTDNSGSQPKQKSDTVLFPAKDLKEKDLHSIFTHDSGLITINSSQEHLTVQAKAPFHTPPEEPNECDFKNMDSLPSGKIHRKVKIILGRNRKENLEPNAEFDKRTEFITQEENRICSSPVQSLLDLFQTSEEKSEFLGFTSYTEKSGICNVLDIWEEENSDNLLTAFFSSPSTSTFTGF
Sequence of UniProt P29373 (P29373 whole entry, looked up): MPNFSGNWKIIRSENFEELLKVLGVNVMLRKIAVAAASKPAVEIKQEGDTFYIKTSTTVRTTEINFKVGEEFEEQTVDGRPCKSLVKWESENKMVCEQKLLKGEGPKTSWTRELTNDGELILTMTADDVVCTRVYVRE
Sequence of UniProt P17661 (P17661 whole entry, looked up): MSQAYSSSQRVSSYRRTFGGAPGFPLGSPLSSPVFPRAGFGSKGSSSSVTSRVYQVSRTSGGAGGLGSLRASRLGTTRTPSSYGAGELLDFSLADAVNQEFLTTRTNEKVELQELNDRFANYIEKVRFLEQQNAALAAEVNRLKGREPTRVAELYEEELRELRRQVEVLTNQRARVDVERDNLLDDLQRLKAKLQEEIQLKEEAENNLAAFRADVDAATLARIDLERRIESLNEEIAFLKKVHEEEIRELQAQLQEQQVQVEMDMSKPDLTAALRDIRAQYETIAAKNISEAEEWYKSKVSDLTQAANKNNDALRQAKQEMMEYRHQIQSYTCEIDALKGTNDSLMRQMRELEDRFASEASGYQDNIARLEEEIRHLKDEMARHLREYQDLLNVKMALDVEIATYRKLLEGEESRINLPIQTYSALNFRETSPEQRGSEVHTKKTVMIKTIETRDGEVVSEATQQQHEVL

As for DENND1B (UniProt Q6P3S1), the log2 fold change is -0.063 in assay [1], -1.3 (active) in the assay with vorinostat, 0.28 with silmitasertib and -0.076 in assay [2].

Take DNAH5 (UniProt Q8TE73): the values for the log2 fold change (in assay [1]; in the assay with vorinostat; with silmitasertib) were 0.008, 0.113 and -0.179, respectively.

Turning to DPY19L3 (UniProt Q6ZPD9), the log2 fold change in assay [1] was -0.085; with vorinostat, 0.219; in the assay with silmitasertib it was 0.108; in assay [2], 0.035; with entospletinib, -0.024.

For DNAJC5 (UniProt Q9H3Z4), the log2 fold change in assay [1] was 0.02; in the assay with vorinostat it was 0.101; with silmitasertib, -0.071; in assay [2], -0.03; with entospletinib, 0.019.

Consider CLCN3 (UniProt P51790), for which the log2 fold change was -0.165 in assay [1]; -0.171 with vorinostat; 0.118 with silmitasertib; -0.245 in assay [2]; 0.025 with entospletinib.

With COG5 isoform 2 (UniProt Q9UP83), the log2 fold change is -0.005 in assay [1]; -0.342 (active) in the assay with vorinostat; 0.073 with silmitasertib; -0.029 in assay [2]; 0.038 with entospletinib.

On to CSNK1G3 (UniProt Q9Y6M4), for which the log2 fold change in assay [1] is -0.004; in the assay with vorinostat, -0.011; with silmitasertib it was 0.055; in assay [2], -0.029; in the assay with entospletinib, 0.039.

Take DAPK1 isoform 3 (UniProt P53355): the log2 fold change in assay [1] was 0.09; in the assay with vorinostat, -0.477; with silmitasertib, 0.833 (active); in assay [2] it was 0.004.

For the target CMIP (UniProt Q8IY22), the log2 fold change in assay [1] is -0.101; with vorinostat, -0.541 (active); with silmitasertib it was 0.018; in assay [2], 0.021; with entospletinib it was -0.052.

As for DBF4 (UniProt Q9UBU7), the log2 fold change in assay [1] is 0.059; with vorinostat it was -0.226; with silmitasertib, -0.138; in assay [2], 0.028; with entospletinib, 0.002.

DES (UniProt P17661): the log2 fold change in assay [1] was 0.108; with vorinostat it was 0.097; in the assay with silmitasertib, 0.03; in assay [2], 0.05; with entospletinib, 0.027.

CUX1 isoform 3 (UniProt P39880): the log2 fold change in assay [1] was 0.008; in the assay with vorinostat it was 0.005; with silmitasertib, 0.025; in assay [2] it was -0.022; in the assay with entospletinib it was -0.014.

On to COQ9 (UniProt O75208), for which the log2 fold change is 0.005 in assay [1]; 0.084 in the assay with vorinostat; 0.002 in the assay with silmitasertib; 0.031 in assay [2]; -0.012 with entospletinib.

As to CLCN3 isoform 2 (UniProt P51790), the log2 fold change was -0.059 in assay [1]; -0.286 (active) with vorinostat; 0.033 with silmitasertib; -0.024 in assay [2]; 0.046 with entospletinib.

As for DMAC2L (UniProt Q99766), the log2 fold change in assay [1] is -0.023; in the assay with vorinostat, -0.174; with silmitasertib, 0.037; in assay [2], -0.038; with entospletinib, 0.022.

For CRABP2 (UniProt P29373), the log2 fold change in assay [1] is 0.169; in the assay with vorinostat, 0.18; with silmitasertib, -0.05; in assay [2], 0.007; in the assay with entospletinib, -0.209.

For the target CYP2S1 isoform 2 (UniProt Q96SQ9), the log2 fold change in assay [1] was 0.014; with vorinostat, 0.067; with silmitasertib, -0.027; in assay [2] it was -0.025; with entospletinib, 0.055.

CIC (UniProt I3L2J0): the log2 fold change in assay [1] is -0.002; with vorinostat it was -0.108; with silmitasertib, -0.011; in assay [2], 0.075; with entospletinib, 0.033.

With CMTM3 (UniProt Q96MX0), the log2 fold change is 0.05 in assay [1]; -0.516 (active) with vorinostat; -0.004 with silmitasertib; -0.03 in assay [2]; -0.004 with entospletinib.

With COASY isoform 2 (UniProt Q13057), the log2 fold change in assay [1] was 0.018; with vorinostat it was -0.214 (active); with silmitasertib, 0.075; in assay [2] it was 0.006; in the assay with entospletinib, 0.019.

As for CHUK (UniProt O15111), the log2 fold change in assay [1] is -0.016; with vorinostat, -0.492 (active); with silmitasertib it was 0.103; in assay [2], 0.054; with entospletinib it was 0.012.

As to DOCK7 (UniProt Q96N67), the log2 fold change in assay [1] was 0.032; with vorinostat, -0.348 (active); with silmitasertib, 0.053; in assay [2], -0.019; in the assay with entospletinib it was -0.039.

Consider CMSS1 (UniProt Q9BQ75), for which the log2 fold change was 0.025 in assay [1]; -0.272 (active) in the assay with vorinostat; 0.038 with silmitasertib; -0.024 in assay [2]; -0.013 in the assay with entospletinib.

Consider DARS (UniProt P14868), for which the log2 fold change in assay [1] was 0.003; with vorinostat, -0.327 (active); with silmitasertib, 0.056; in assay [2], 0.019; in the assay with entospletinib, 0.035.

With DOK1 (UniProt Q99704), the log2 fold change in assay [1] is -0.036; with vorinostat, -0.297 (active); with silmitasertib it was -0.043; in assay [2], -0.012; with entospletinib it was -0.011.

(Values after the supplement of paper PMC10849652.)
